Source: PubChem BioAssay (NCI)
Compounds without any hit were thinned out: in the full panel of roughly 79,000, 15% have a hit. Calls of active or inactive are those of the source. No stated cut-off is given here; in the data, active means growth inhibition above about 70%; inactive means the rest.

Columns and labels:
[1] = NCI Yeast Anticancer Drug Screen. Data for the rad52 strain (AID 147);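 further: 0% = growth of vehicle-treated control cultures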; details: S. cerevisiae rad52 mutant growth inhibition, stronger effect = higher value
How it was run: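 Compounds are applied to a genetically defined yeast strain lacking normal DNA damage repair, and inhibition of growth is expressed relative to cultures given vehicle only.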

[2] = NCI Yeast Anticancer Drug Screen. Data for the wt1 strain (AID 149);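 further: 0% = growth of vehicle-treated wt1 cultures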; details: S. cerevisiae wt1 strain (SPY 50644) growth inhibition, stronger effect = higher value
How it was run: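 wt1 yeast, compound-treated; % growth inhibition vs vehicle control.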

[3] = NCI Yeast Anticancer Drug Screen. Data for the rad50EPP+ strain (AID 151);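 further: 0% = growth of vehicle-treated control cultures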; details: S. cerevisiae rad50 mutant strain, stronger effect = higher value
How it was run: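 Compounds were applied to the rad50EPP+ yeast strain, which bears a defined DNA repair alteration, and growth inhibition was determined relative to vehicle-treated cultures.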

[4] = NCI Yeast Anticancer Drug Screen. Data for the mgt1 strain (AID 153); details: S. cerevisiae mgt1 mutant growth inhibition, stronger effect = higher value
How it was run: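 Strain: mgt1 yeast, one of a set carrying defined DNA damage repair or cell cycle control alterations. Compound-treated growth compared with vehicle.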

[5] = NCI Yeast Anticancer Drug Screen. Data for the rad50 strain (AID 155);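 further: 0% = growth of vehicle-only cultures of the same strain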; details: S. cerevisiae rad50 strain growth inhibition, stronger effect = higher value
How it was run: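 Genetically altered yeast (DNA repair pathway); compound treatment; growth inhibition vs vehicle ctrl.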

[6] = NCI Yeast Anticancer Drug Screen. Data for the mec2-1 strain (AID 157); details: S. cerevisiae mec2-1 strain, stronger effect = higher value
How it was run: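 Strain: mec2-1 (DNA repair/cell cycle alteration). Compound exposure, then growth measured; inhibition expressed relative to vehicle.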

[7] = NCI Yeast Anticancer Drug Screen. Data for the rad14 strain (AID 159);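 further: 0% = growth of vehicle-treated control cultures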; details: S. cerevisiae rad14 strain growth inhibition, stronger effect = higher value
How it was run: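 Test compounds were applied to a repair-deficient yeast strain. Its growth was then compared with that of cultures given vehicle alone, and inhibition was expressed relative to those controls.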

[8] = NCI Yeast Anticancer Drug Screen. Data for the sgs1 mgt1 strain (AID 161);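 further: 0% = growth of cultures given vehicle only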; details: S. cerevisiae sgs1 mgt1 strain, stronger effect = higher value
How it was run: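 Genetically altered yeast, compound exposure, growth inhibition relative to vehicle.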

[9] = NCI Yeast Anticancer Drug Screen. Data for the CLN2oe strain (AID 163);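 further: 0% = growth of vehicle-only control cultures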; details: S. cerevisiae CLN2oe strain, stronger effect = higher value
How it was run: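 Growth of a genetically modified yeast strain is measured after compound exposure and compared with cultures given vehicle alone.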

[10] = NCI Yeast Anticancer Drug Screen. Data for the cln2 rad14 strain (AID 165);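 further: 0% = growth equal to vehicle treated cultures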; details: S. cerevisiae cln2 rad14 strain, stronger effect = higher value
How it was run: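 Compounds are applied to the cln2 rad14 yeast strain, and growth is then compared with that of vehicle-treated cultures to give inhibition.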

[11] = NCI Yeast Anticancer Drug Screen. Data for the bub3 strain (AID 167); details: S. cerevisiae bub3 mutant strain, stronger effect = higher value
How it was run: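 Yeast carrying a defined mutation is treated with each compound, and growth is compared with that of vehicle-exposed cells to give inhibition.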

[12] = NCI Yeast Anticancer Drug Screen. Data for the wt2 strain (AID 169);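 further: 0% = growth of vehicle-treated yeast cultures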; details: S. cerevisiae wt2 strain growth inhibition, stronger effect = higher value
How it was run: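 This strain belongs to a panel of yeast strains with defined genetic alterations in DNA damage repair or cell cycle control. Compounds are applied, and growth inhibition is measured against vehicle-treated cultures.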

[13] = NCI Yeast Anticancer Drug Screen. Data for the mlh1 strain (AID 171);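 further: 0% = growth of vehicle-treated control cultures of the same strain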; details: S. cerevisiae mlh1 strain growth inhibition, stronger effect = higher value
How it was run: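 Growth of the mutant yeast strain after compound exposure, expressed as inhibition relative to vehicle-only controls.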

[14] = NCI Yeast Anticancer Drug Screen. Data for the mlh1 rad18 strain (AID 175); details: S. cerevisiae mlh1 rad18 strain growth inhibition, stronger effect = higher value
How it was run: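 Read-out is yeast growth inhibition, calculated against vehicle-only controls. The compound was applied to a strain engineered with DNA damage repair alterations.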

[15] = NCI Yeast Anticancer Drug Screen. Data for the rad18 strain (AID 177); details: S. cerevisiae rad18 mutant growth inhibition, stronger effect = higher value
How it was run: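 Growth of the mutant yeast strain after compound exposure, normalised to vehicle-only cultures.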

[16] = NCI Yeast Anticancer Drug Screen. Data for the sgs1 strain (AID 173);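 further: 0% = growth of vehicle-only control cultures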; details: S. cerevisiae sgs1 mutant, stronger effect = higher value
How it was run: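 Growth of a yeast strain bearing a defined genetic alteration is measured after compound treatment. Inhibition is expressed relative to vehicle-only controls.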

[17] = at 5.0 µM (retest, dose inferred, filed as 0.5)
[18] = at 50.0 µM (retest, dose inferred, filed as 5.0)

Measured: growth inhibition

Nc1ccccc1CC(O)C(=O)O (stereo unspecified)
inactive: [1]; at 1.2 µM 0% | [1]; at 3.7 µM 5% | [1]; at 11.0 µM 14% | [1]; at 33.0 µM 53% | [2]; at 1.2 µM 2% | [2]; at 3.7 µM 3% | [2]; at 11.0 µM 13% | [2]; at 33.0 µM 42% | [3]; at 1.2 µM -2% | [3]; at 3.7 µM 1% | [3]; at 11.0 µM -1% | [3]; at 33.0 µM 2% | [3]; at 100.0 µM 4% | [4]; at 1.2 µM 4% | [4]; at 3.7 µM -1% | [4]; at 11.0 µM 14% | [5]; at 1.2 µM 3% | [5]; at 3.7 µM 13% | [5]; [17] -15% | [5]; at 11.0 µM 27% | [6]; at 1.2 µM 0% | [6]; at 3.7 µM 8% | [6]; [17] 3% | [6]; at 11.0 µM 14% | [6]; at 33.0 µM 30% | [6]; at 50.0 µM 52.1% | [7]; at 1.2 µM -3% | [7]; at 3.7 µM 6% | [7]; at 11.0 µM 24% | [8]; [17] -6% | [9]; at 1.2 µM 5% | [9]; at 3.7 µM 9% | [9]; at 11.0 µM 13% | [9]; at 33.0 µM 25% | [9]; at 100.0 µM 42% | [10]; [17] -2% | [10]; [18] 14% | [10]; at 50.0 µM 13.6% | [11]; at 1.2 µM 5% | [11]; at 3.7 µM -14% | [11]; [17] -17% | [11]; at 11.0 µM 9% | [12]; at 1.2 µM 2% | [12]; at 3.7 µM 6% | [12]; at 11.0 µM 21% | [13]; at 1.2 µM 2% | [13]; at 3.7 µM 4% | [13]; at 11.0 µM 29% | [14]; [17] 0% | [15]; at 1.2 µM 1% | [15]; at 3.7 µM 4% | [15]; at 11.0 µM 10% | [15]; at 33.0 µM 60%
active: [1]; at 100.0 µM 88% | [2]; at 100.0 µM 90% | [4]; at 33.0 µM 74% | [4]; at 100.0 µM 95% | [5]; at 33.0 µM 85% | [5]; [18] 94% | [5]; at 50.0 µM 93% | [5]; at 100.0 µM 95% | [6]; [18] 74% | [6]; at 100.0 µM 90% | [7]; at 33.0 µM 91% | [7]; at 100.0 µM 97% | [8]; [18] 95% | [8]; at 50.0 µM 94.5% | [11]; at 33.0 µM 70% | [11]; [18] 90% | [11]; at 50.0 µM 83.8% | [11]; at 100.0 µM 92% | [12]; at 33.0 µM 90% | [12]; at 100.0 µM 95% | [13]; at 33.0 µM 92% | [13]; at 100.0 µM 97% | [14]; [18] 94% | [14]; at 50.0 µM 92.7% | [15]; at 100.0 µM 90%

COc1ccccc1C(=O)OCC1CCCN2CCCCC12 (stereo unspecified)
inactive: [1]; at 1.2 µM 22% | [1]; at 3.7 µM 8% | [1]; at 11.0 µM 57% | [2]; at 1.2 µM 0% | [2]; at 3.7 µM -7% | [2]; at 11.0 µM 7% | [3]; at 1.2 µM 4% | [3]; at 3.7 µM -3% | [4]; at 1.2 µM 23% | [4]; at 3.7 µM 15% | [5]; at 1.2 µM 8% | [5]; at 3.7 µM 8% | [5]; [17] 21% | [5]; at 11.0 µM 68% | [6]; at 1.2 µM 0% | [6]; at 3.7 µM -6% | [6]; [17] 53% | [6]; at 11.0 µM 0% | [6]; at 33.0 µM 56% | [7]; at 1.2 µM 10% | [7]; at 3.7 µM 17% | [8]; [17] -17% | [8]; [18] 40% | [9]; at 1.2 µM 8% | [9]; at 3.7 µM -1% | [9]; at 11.0 µM -12% | [9]; at 33.0 µM 63% | [10]; [17] -9% | [10]; [18] 8% | [11]; at 1.2 µM -9% | [11]; at 3.7 µM -20% | [11]; [17] 7% | [11]; at 11.0 µM 31% | [12]; at 1.2 µM -18% | [12]; at 3.7 µM -5% | [13]; at 1.2 µM 23% | [13]; at 3.7 µM 15% | [16]; at 1.2 µM 10% | [16]; at 3.7 µM -15% | [16]; at 11.0 µM 62% | [16]; at 33.0 µM 63% | [14]; [17] 60% | [15]; at 1.2 µM -5% | [15]; at 3.7 µM -21% | [15]; at 11.0 µM 35%
active: [1]; at 33.0 µM 76% | [1]; at 100.0 µM 97% | [2]; at 33.0 µM 76% | [2]; at 100.0 µM 98% | [3]; at 11.0 µM 80% | [3]; at 33.0 µM 97% | [3]; at 100.0 µM 98% | [4]; at 11.0 µM 73% | [4]; at 33.0 µM 91% | [4]; at 100.0 µM 98% | [5]; at 33.0 µM 97% | [5]; [18] 99% | [5]; at 50.0 µM 90.7% | [5]; at 100.0 µM 97% | [6]; [18] 99% | [6]; at 50.0 µM 93% | [6]; at 100.0 µM 98% | [7]; at 11.0 µM 77% | [7]; at 33.0 µM 98% | [7]; at 100.0 µM 99% | [8]; at 50.0 µM 91.6% | [9]; at 100.0 µM 95% | [10]; at 50.0 µM 90.9% | [11]; at 33.0 µM 97% | [11]; [18] 91% | [11]; at 50.0 µM 90.8% | [11]; at 100.0 µM 97% | [12]; at 11.0 µM 94% | [12]; at 33.0 µM 96% | [12]; at 100.0 µM 98% | [13]; at 11.0 µM 73% | [13]; at 33.0 µM 91% | [13]; at 100.0 µM 98% | [16]; at 100.0 µM 98% | [14]; [18] 99% | [14]; at 50.0 µM 90.3% | [15]; at 33.0 µM 95% | [15]; at 100.0 µM 97%
